Here are results for 50 compounds from the antibiotic and cytotoxicity screens of Wong et al. (2023).

Among all 39,000 compounds or so, about 3,300 (8.5%) were called active. This excerpt belongs to a sample that is enriched for actives.

The assay has as its system HepG2. Put plainly: cytotoxicity call (relative viability < 0.9). Particulars: 10 µM.
Take `Cc1noc(C)c1NC(=O)N(C)C[C@@H]1Oc2ccc(NC(=O)CCN3CCOCC3)cc2C(=O)N([C@@H](C)CO)C[C@H]1C`: the cytotoxicity call is “inactive”.

As for `CCN1C[C@]23CN(C(=O)c4ccn[nH]4)C[C@@H](C[C@H]2S1(=O)=O)O3`, the cytotoxicity call was “inactive”. With `C[C@H](CO)N1C[C@H](C)[C@H](CN(C)Cc2ccc(-c3ccccc3)cc2)Oc2c(NS(=O)(=O)c3ccccc3)cccc2C1=O`, the cytotoxicity call is “inactive”. Consider `Cc1ccc(S(=O)(=O)N(C)C[C@@H]2Oc3ccc(NS(=O)(=O)c4c(C)noc4C)cc3C(=O)N([C@@H](C)CO)C[C@H]2C)cc1`, for which the cytotoxicity call was “inactive”. On to `CC[C@H](C)[C@@H]([C@@H](CC(=O)N1CCC[C@H]1[C@H](OC)[C@@H](C)C(=O)N[C@@H](Cc1ccccc1)c1nccs1)OC)N(C)C(=O)[C@@H](NC(=O)[C@H](C(C)C)N(C)C)C(C)C`, for which the cytotoxicity call is “active”. With `CC1(N)CCN(c2cccnc2NC(=O)c2nc(-c3ncccc3C(F)(F)F)cnc2N)CC1` the entry was “inactive”. Consider `C[C@H]1CN([C@@H](C)CO)C(=O)c2cccc(NC(=O)c3nc4ccccc4s3)c2O[C@H]1CN(C)C(=O)Nc1cccc2ccccc12`, for which the cytotoxicity call was “inactive”. In the case of `Cc1ccc(S(=O)(=O)Nc2ccc3c(c2)C(=O)N([C@@H](C)CO)C[C@@H](C)[C@H](CN(C)Cc2ccc(C(F)(F)F)cc2)O3)cc1` it was “inactive”; in that of `Cc1ccc(S(=O)(=O)Nc2ccc3c(c2)C(=O)N([C@H](C)CO)C[C@@H](C)[C@@H](CN(C)C(=O)Nc2ccc4c(c2)OCO4)OCCCC[C@H](C)O3)cc1`, “inactive”; in that of `Nc1ncnc2c1CCC2`, “inactive”.

In the case of `S=C1NCN(CCc2ccccc2)CN1`, the cytotoxicity call is “inactive”. Take `C[C@H](CO)N1C[C@H](C)[C@@H](CN(C)Cc2ccc(F)cc2)Oc2cc(C#CCN(C)C)ccc2S1(=O)=O`: the cytotoxicity call is “inactive”. With `COc1cc(C=CC(=O)O)ccc1O` the entry was “inactive”. With `O=C(Nc1nccs1)[C@@H]1[C@@H](CO)[C@@H]2Cn3c(cccc3=O)[C@H]1N2C(=O)C1CC1` the entry was “inactive”; with `C[C@H](CO)N1C[C@H](C)[C@H](CN(C)C(=O)Nc2ccc(C(F)(F)F)cc2)Oc2c(NC(=O)Nc3cccc4ccccc34)cccc2C1=O`, “inactive”; with `CC(C)NC(=O)N(C)C[C@H]1Oc2ccc(NC(=O)Nc3ccc4c(c3)OCO4)cc2C(=O)N([C@H](C)CO)C[C@@H]1C`, “inactive”. For `C[C@@H]1CN([C@H](C)CO)C(=O)c2cc(C#CC3(O)CCCC3)cnc2O[C@@H]1CN(C)S(=O)(=O)c1ccc(F)cc1`, the cytotoxicity call was “inactive”. For `C[C@@H]1CCCCO[C@H](CN(C)Cc2ccc3c(c2)OCO3)[C@H](C)CN([C@H](C)CO)C(=O)c2cc(NC(=O)Nc3ccccc3)ccc2O1`, the cytotoxicity call is “active”. `O=C(O)c1ccc2nc(O)c(=O)[nH]c2c1`: the cytotoxicity call is “inactive”. With `Cc1ccc(S(=O)(=O)Nc2ccc3c(c2)C(=O)N([C@H](C)CO)C[C@H](C)[C@@H](CN(C)C(=O)Nc2ccccc2)OCCCC[C@H](C)O3)cc1` the entry was “inactive”; with `C[C@@H]1CN([C@@H](C)CO)C(=O)Cc2cc(NC(=O)Cc3cn(C)c4ccccc34)ccc2O[C@H]1CN(C)C(=O)Nc1ccc(C(F)(F)F)cc1`, “inactive”. In the case of `C[C@H]1O[C@@H](OC[C@H]2O[C@@H](O[C@H]3CC[C@]4(C)[C@H]5CCC6=C(CC[C@@]7(C(=O)O[C@@H]8O[C@H](CO)[C@@H](O)[C@H](O)[C@H]8O[C@@H]8O[C@H](CO)[C@@H](O)[C@H](O)[C@H]8O)CCC(C)(C)C[C@@H]67)[C@]5(C)CC[C@H]4C3(C)C)[C@H](O)[C@@H](O)[C@@H]2O)[C@H](O)[C@@H](O)[C@@H]1O` it was “inactive”; in that of `O=C(O)/C=C\C(=O)NCc1ccccc1`, “inactive”.

For the compound `Cc1nc(-c2ccc(OCC(C)C)c(C#N)c2)sc1C(=O)O`, the cytotoxicity call was “active”. In the case of `C[C@@H]1CN([C@H](C)CO)C(=O)Cc2cc(NC(=O)CCC(F)(F)F)ccc2O[C@H]1CN(C)Cc1ccc(C(F)(F)F)cc1`, the cytotoxicity call is “active”.

For `CC(C)NC(=O)N(C)C[C@@H]1OCCCC[C@H](C)Oc2ccc(NC(=O)Nc3cccc4ccccc34)cc2C(=O)N([C@@H](C)CO)C[C@H]1C`, the cytotoxicity call is “inactive”.

Consider `COc1ccccc1-c1ccc2c(c1)O[C@@H](CN(C)C(=O)c1ccncc1)[C@H](C)CN([C@@H](C)CO)S2(=O)=O`, for which the cytotoxicity call was “inactive”. With `C[C@H](CO)N1C[C@H](C)[C@@H](CN(C)Cc2ccc(-c3ccccc3)cc2)Oc2ccc(NC(=O)Cn3cnnn3)cc2CC1=O` the entry was “inactive”; with `COc1ccc(S(=O)(=O)Nc2ccc3c(c2)C(=O)N([C@@H](C)CO)C[C@H](C)[C@@H](CN(C)Cc2ccc(Cl)c(Cl)c2)OCCCC[C@H](C)O3)cc1`, “active”. For the compound `C[C@H]1CCCCO[C@H](CN(C)Cc2ccc(Cl)c(Cl)c2)[C@@H](C)CN([C@@H](C)CO)C(=O)c2cc(NC(=O)Cc3ccccc3)ccc2O1`, the cytotoxicity call is “active”. With `CO[C@H]1CN(C)C(=O)c2cc(NC(=O)Nc3ccccc3)ccc2OC[C@@H](C)N(C(=O)CN(C)C)C[C@H]1C` the entry was “inactive”; with `C[C@@H]1CCCCO[C@@H](CN(C)C(=O)c2ccccc2)[C@H](C)CN([C@@H](C)CO)C(=O)c2cc(NC(=O)Nc3ccccc3)ccc2O1`, “inactive”; with `O=C(NCc1ccccc1)OCCO`, “inactive”. For `COCC(=O)N1C[C@H](C)[C@H](OC)CN(C)C(=O)c2ccc(NC(=O)c3ccc(OC)cc3)cc2OC[C@@H]1C`, the cytotoxicity call is “inactive”. In the case of `CCC/C=C1\OC(=O)c2ccccc21` it was “inactive”; in that of `C[C@@H]1CCCCO[C@@H](CN(C)C(=O)Nc2cccc3ccccc23)[C@H](C)CN([C@@H](C)CO)C(=O)c2cc(NC(=O)c3ccccc3)ccc2O1`, “active”; in that of `C[C@@H]1CN([C@@H](C)CO)C(=O)c2cc(NS(=O)(=O)c3cccs3)ccc2O[C@@H](C)CCCCO[C@H]1CN(C)C(=O)Nc1cccc2ccccc12`, “inactive”. With `COc1ccc(CN(C)C[C@H]2OCCCC[C@@H](C)Oc3ccc(NC(=O)Nc4cccc5ccccc45)cc3C(=O)N([C@H](C)CO)C[C@@H]2C)cc1` the entry was “active”; with `O=C(N[C@@H](c1ccc(-c2ccccc2)cc1)c1cnccn1)C1CCN(CCOc2ccc(F)cc2)CC1`, “active”.

For the compound `C[C@H]1CN([C@@H](C)CO)C(=O)Cc2cc(NC(=O)Nc3cccc4ccccc34)ccc2O[C@H]1CN(C)S(=O)(=O)c1ccc(F)cc1`, the cytotoxicity call is “inactive”. With `Nc1nc(=O)c2nc(CNc3ccc(C(=O)N[C@@H](CCC(=O)O)C(=O)O)cc3)cnc2[nH]1` the entry was “inactive”. Turning to `CN(C)CCCNC(=O)[C@@]1(Cc2ccccc2I)c2ccccc2C(=O)N(C2CCCCC2)[C@H]1c1ccc(CO)cc1`, the cytotoxicity call was “active”. In the case of `CCS(=O)(=O)Nc1ccc2c(c1)C(=O)N(C)[C@@H]1CC[C@H](CC(=O)NCc3ccccc3F)O[C@H]1CO2` it was “inactive”; in that of `C[C@H](CO)N1C[C@H](C)[C@H](CN(C)CC2CC2)OCCCC[C@H](C)Oc2ccc(NC(=O)Nc3ccc4c(c3)OCO4)cc2C1=O`, “inactive”; in that of `COc1ccc2cc1Oc1ccc(cc1)C[C@H]1c3c(cc4c(c3Oc3cc5c(cc3OC)CCN(C)[C@@H]5C2)OCO4)CCN1C`, “inactive”. Consider `COc1ccc2c3c(n(c2c1)C)[C@H](CO)N(C[C@]13CCN(CC1)C(=O)c1ccccc1F)C(=O)Nc1ccc(cc1)F`, for which the cytotoxicity call is “inactive”. In the case of `c1ccc(-c2nc(-c3cccs3)[nH]c2-c2ccccc2)cc1` it was “inactive”; in that of `CCc1c(C(=O)OC)nnc2cc(C)nn12`, “inactive”. Regarding `CN1C(=O)c2cc(NC(=O)Cc3cccs3)ccc2OC[C@@H]2O[C@@H](CC(=O)NCCCN3CCOCC3)CC[C@H]21`, the cytotoxicity call is “inactive”. For the compound `COc1ccc(CN(C)C[C@H]2Oc3c(NC(=O)Nc4ccc(C(F)(F)F)cc4)cccc3C(=O)N([C@H](C)CO)C[C@@H]2C)cc1`, the cytotoxicity call was “inactive”.
